The values below come from PubChem BioAssay (NCATS).

Assay [1] in a line: NCATS anti-infectives library activity on HEK293 viability as a counter-qHTS vs the C. elegans viability qHTS (AID 1745854). Further: on the % scale 0 is the no-effect control and ±100 the full control effect. The method in brief: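 HEK293 cells, 1500 per well, exposed 24 hr at 37C in 5% CO2 to compounds in a 1:5 titration, up to 41.7 uM final. Viability read as CellTiter-Glo luminescence after 10 min at room temperature.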
A general note: In qHTS, concentration-response curves come from the screen itself.

Assay [2] deals with Glutathione peroxidase 1 (Homo sapiens) (UniProt P07203). Briefly: Primary qHTS Assay for Inhibitors of Recombinant Selenoprotein Glutathione Peroxidase 1 (GPX1) (AID 1845191). Further: nearly all actives have a fitted effect of over 65% in size. The method in brief:
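10 nM GPX1 + cpd, 30 min RT; start w/ 1 mM GSH, 0.5 mM cumene hydroperoxide, 0.5 mM NADPH, 100 nM GR, 0.01% BSA; buffer 50 mM Tris-HCl pH 7.5, 2 mM EDTA, 150 mM NaCl; Fl 340/450, 0 & 15 min.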

Assay [3] has as its target Phospholipid hydroperoxide glutathione peroxidase GPX4 (Homo sapiens) (UniProt P36969). Put plainly: Primary qHTS Assay for Inhibitors of Recombinant Selenoprotein Glutathione Peroxidase 4 (GPX4) (AID 1845192). Further: nearly all actives have a fitted effect of over 65% in size. On activity change, negative = inhibition: on the % scale 0 is the no-effect control and ±100 the full control effect. The method in brief: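 NADPH consumption, followed by fluorescence at 340/450 nm between 0 and 15 min, reports GPX4 activity via coupled glutathione reductase (100 nM). Enzyme 200 nM was pre-exposed to compound 30 min; 0.5 mM cumene hydroperoxide and 1 mM GSH served as substrates.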

For assay [4], the target named is Catechol O-methyltransferase (Homo sapiens) (UniProt P21964). Put plainly: Confirmatory Screen for Target Class Profiling of Small Molecule Inhibitors of Methyltransferases (AID 1745852; calls by dose curve; on activity change, negative = inhibition: on the % scale 0 is the no-effect control and ±100 the full control effect). The conditions noted are these: MTase-Glo luminescence, SAH detection, recombinant enzyme; measured here: COMT max response; stronger effect = lower value.
Chain of Catechol O-methyltransferase (Homo sapiens) (P21964 whole entry, looked up): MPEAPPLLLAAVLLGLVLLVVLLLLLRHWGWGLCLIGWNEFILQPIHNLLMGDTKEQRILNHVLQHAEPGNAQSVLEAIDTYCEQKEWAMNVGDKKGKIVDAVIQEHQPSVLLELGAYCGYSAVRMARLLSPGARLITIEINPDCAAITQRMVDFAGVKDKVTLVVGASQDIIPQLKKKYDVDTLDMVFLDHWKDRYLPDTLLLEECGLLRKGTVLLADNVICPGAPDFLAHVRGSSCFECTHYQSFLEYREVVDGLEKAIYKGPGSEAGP
The target of assay [5] is Guanidinoacetate N-methyltransferase (Homo sapiens) (UniProt Q14353). The description is as above. The note with it: MTase-Glo luminescence, SAH detection, recombinant enzyme; activity change, negative = inhibition: at 57.3 µM (top of the series).
Assay [6] deals with Nicotinamide N-methyltransferase (Homo sapiens) (UniProt P40261). The assay is described as above. The conditions noted are these: MTase-Glo luminescence, SAH detection, recombinant enzyme; measured here: NNMT max response; stronger effect = lower value.
Chain of Nicotinamide N-methyltransferase (Homo sapiens) (P40261 whole entry, looked up): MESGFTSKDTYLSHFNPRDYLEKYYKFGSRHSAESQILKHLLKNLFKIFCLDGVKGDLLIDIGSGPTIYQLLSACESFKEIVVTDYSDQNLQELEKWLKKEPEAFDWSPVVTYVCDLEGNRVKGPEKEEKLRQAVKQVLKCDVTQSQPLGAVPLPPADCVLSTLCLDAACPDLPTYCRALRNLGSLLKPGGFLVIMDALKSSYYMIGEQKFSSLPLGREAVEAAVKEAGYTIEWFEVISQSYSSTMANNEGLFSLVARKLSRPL
Assay [7] addresses Phenylethanolamine N-methyltransferase (Homo sapiens) (UniProt P11086). The description is as above. The note with it: MTase-Glo luminescence, SAH detection, recombinant enzyme; measured here: PNMT max response; stronger effect = lower value.
Assay [8] has as its target Metallo-beta-lactamase type 2 (Klebsiella pneumoniae) (UniProt C7C422). Put plainly: qHTS to identify inhibitors of the New Delhi Metallo-beta-lactamase (NDM): assay validation screen against the NCATS LOPAC Collection (AID 1794843).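 Further: nitrocefin turnover by NDM-1 measured as 485 nm absorbance at plateau; on the % scale 0 is the no-effect control and ±100 the full control effect.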 The method in brief: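 NDM-1 at 2 nM final in 50 mM HEPES pH 7.0 with 1 uM ZnSO4 and 0.01% Tween20 was preincubated with library compounds in DMSO. Nitrocefin (50 uM stock) was then added, and absorbance at 485 nm was read at the kinetic plateau.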

Assay [9] addresses Luciferin 4-monooxygenase (Photinus pyralis) (UniProt P08659). Briefly: Primary firefly luciferase (FLuc) qHTS assay for identification of artifact compounds. (AID 1845220). Further: nearly all actives have a fitted effect of over 60% in size. The note with it: outcome: dose series up to 54.1 µM. The procedure, abridged:
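Compounds sat 15 min at room temperature with 10 uM luciferin and 10 uM ATP (pH 7.6 Tris acetate). Firefly luciferase (10 nM final) was then added, and luminescence was read 5 min later. Data normalized to no-enzyme and DMSO controls were Hill-fitted.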

Assay [10] can be described thus: Primary fluorescence-based thiol-reactive (MSTI) qHTS assay for identification of artifact compounds. (AID 1845221).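 Further: thiol-reactive compounds lower the probe fluorescence signal; nearly all actives have a fitted effect of over 65% in size.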 The method in brief:
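Thiol-reactive compounds detected by quenching of 4 uM MSTI fluorescence (525/598 nm) after 1 h room-temperature dark incubation in PBS pH 7.4, 2% DMSO. qHTS titration; percent inhibition Hill-fitted against Acetyl-MSTI/MSTI controls.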

Assay [11] is described as follows: Viability counterscreen for antagonist of constitutive androstane receptor (CAR) against the NCATS DSHEA and TCM libraries (AID 1794837).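 Further: compound exposure lasted 24 h before viability reading; 0% is about no effect.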 The procedure, abridged: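 Counterscreen performed in a 1536-well qHTS format using HepG2-CYP2B6-hCAR cells; samples titrated in the presence of 48 uM CITCO, with viability measured fluorometrically (405/540 nm) after 24 h.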

The nature of assay [12]: Viability counterscreen for agonist of constitutive androstane receptor (CAR) against the NCATS DSHEA and TCM libraries (AID 1794838).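 Further: HepG2 cells with CYP2B6 reporter and hCAR plus 0.75 µM PK11195 antagonist; 0% is about no effect.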 The method in brief: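 Multiplexed counterscreen: after 24 h compound exposure with 0.75 uM PK11195, HepG2-CYP2B6-hCAR viability was quantified fluorimetrically (CellTiter-Fluor, 405/540 nm) prior to the ONE-Glo luciferase read.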
Assay [13] is described as follows: HepG2 viability counterscreen (readout 2: ATP content) against the NCATS DSHEA and TCM libraries (AID 1794840).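 Further: HepG2 cells exposed to substances for about 24 h; 0% is about no effect.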 The method in brief: (§1)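 After HepG2 cells attach for ~4 h, substances are added and incubated ~24 h at 37C, 5% CO2. GF-AFC fluorescence then CellTiter-Glo luminescence give protease and ATP readouts.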
(The purpose of a counterscreen is to sort out artefacts and off-target activity.)

Assay [14] is described as follows: HepG2 viability counterscreen (readout 1: protease activity) against the NCATS DSHEA and TCM libraries (AID 1794841).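 Further: cells exposed to compounds for about 24 h before the protease read; 0% is about no effect.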 The method in brief: as §1
Assay [15] can be described thus: NCATS anti-infectives library activity on the primary C. elegans qHTS viability assay (AID 1745855; calls by dose curve). The note with it: C. elegans worm area imaging, day 7; at 41.8 µM (top of the series). The method in brief:
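Viability is taken from GFP fluorescence of PE254-GFP-FLuc C. elegans imaged by laser cytometry over 7 days. Ten L1 worms per well grow at 21 °C on TOP10 E. coli capsules with titrated compound; levamisole marks toxicity.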

Assay [16] has as its target Rap guanine nucleotide exchange factor 3 (Homo sapiens) (UniProt O95398). Briefly: Confirmatory qHTS for antagonist of cAMP-regulated guanine nucleotide exchange factor 3 (EPAC1) (AID 1645880).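 Further: plate controls were DMSO only for no effect and full effect of the ATA control for full effect; nearly all actives have a fitted effect of over 55% in size.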 The procedure, abridged:
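Nucleotide exchange uses 100 nM EPAC1, 250 nM RAP1B-BODIPY-GDP and 50 uM GDP, with compounds in a concentration-titration series. After 5 min at room temperature, fluorescence (480 nm ex/540 nm em) is read every 5 min for 30 min. Data are normalized to control ATA and DMSO.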

The target is the same in assay [17]. Put plainly: Confirmatory qHTS for agonist of cAMP-regulated guanine nucleotide exchange factor 3 (EPAC1) (AID 1645881).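 Further: EPAC1 catalysed release of BODIPY-GDP from Rap1B seen as fluorescence loss; 100% = effect of cAMP agonist control; nearly all actives have a fitted effect of over 75% in size.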
Assay [18] deals with Rap guanine nucleotide exchange factor 4 (Homo sapiens) (UniProt Q8WZA2). Briefly: Confirmatory qHTS for agonist of cAMP-regulated guanine nucleotide exchange factor 4 (EPAC2) (AID 1645884).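 Further: nucleotide exchange releases bodipy-GDP from Rap1 and this lowers its fluorescence; on the % scale 0 is the no-effect control and ±100 the full control effect; nearly all actives have a fitted effect of over 65% in size.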
Chain of Rap guanine nucleotide exchange factor 4 (Homo sapiens) (Q8WZA2 whole entry, looked up): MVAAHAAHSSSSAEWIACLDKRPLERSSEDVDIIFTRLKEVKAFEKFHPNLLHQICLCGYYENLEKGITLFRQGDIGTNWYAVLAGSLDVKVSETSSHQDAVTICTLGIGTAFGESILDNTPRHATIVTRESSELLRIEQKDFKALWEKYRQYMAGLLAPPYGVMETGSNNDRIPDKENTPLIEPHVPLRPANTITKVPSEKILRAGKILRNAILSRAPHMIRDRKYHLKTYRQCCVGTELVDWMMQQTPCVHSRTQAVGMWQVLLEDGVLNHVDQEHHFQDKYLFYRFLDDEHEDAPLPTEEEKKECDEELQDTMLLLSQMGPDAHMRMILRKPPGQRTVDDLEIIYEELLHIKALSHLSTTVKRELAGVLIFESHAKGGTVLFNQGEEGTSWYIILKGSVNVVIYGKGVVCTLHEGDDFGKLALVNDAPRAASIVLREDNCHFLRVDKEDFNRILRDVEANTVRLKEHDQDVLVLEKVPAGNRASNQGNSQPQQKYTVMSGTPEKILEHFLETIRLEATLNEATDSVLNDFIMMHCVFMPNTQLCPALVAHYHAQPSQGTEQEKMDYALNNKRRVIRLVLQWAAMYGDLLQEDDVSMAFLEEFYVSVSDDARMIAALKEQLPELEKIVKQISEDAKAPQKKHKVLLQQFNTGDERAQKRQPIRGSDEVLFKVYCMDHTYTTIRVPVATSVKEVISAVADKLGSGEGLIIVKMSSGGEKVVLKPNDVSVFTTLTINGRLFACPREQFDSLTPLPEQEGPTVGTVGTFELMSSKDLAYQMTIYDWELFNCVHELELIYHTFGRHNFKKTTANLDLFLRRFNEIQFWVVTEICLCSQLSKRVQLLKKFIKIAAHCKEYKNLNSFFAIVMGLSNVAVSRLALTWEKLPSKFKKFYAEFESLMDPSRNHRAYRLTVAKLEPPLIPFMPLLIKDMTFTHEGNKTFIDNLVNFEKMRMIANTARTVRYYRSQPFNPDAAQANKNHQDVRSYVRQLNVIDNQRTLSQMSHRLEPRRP
For assay [19] the target is unchanged. Put plainly: Confirmatory qHTS for antagonist of cAMP-regulated guanine nucleotide exchange factor 4 (EPAC2) (AID 1645885). Further: on the % scale 0 is the no-effect control and ±100 the full control effect; nearly all actives have a fitted effect of over 25% in size.

Records with an inconclusive call do not appear. Active and inactive are the calls of the source. Unless noted, the call rests on the fitted dose curve; in most records, active means well fitted curve in the direction sought with a large enough effect; inconclusive means small, poorly fitted or top-dose-only effect, or another doubt; inactive means no such curve, though single readings can be large; an effect the other way counts as inactive or inconclusive.

Chain of Metallo-beta-lactamase type 2 (Klebsiella pneumoniae) (C7C422 whole entry, looked up): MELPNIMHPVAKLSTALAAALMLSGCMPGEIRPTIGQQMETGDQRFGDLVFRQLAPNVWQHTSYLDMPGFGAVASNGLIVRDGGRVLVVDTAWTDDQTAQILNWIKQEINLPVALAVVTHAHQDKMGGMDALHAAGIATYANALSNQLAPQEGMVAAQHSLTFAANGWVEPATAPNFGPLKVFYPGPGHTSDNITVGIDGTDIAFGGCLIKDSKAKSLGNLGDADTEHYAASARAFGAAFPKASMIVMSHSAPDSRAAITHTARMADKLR
Chain of Phospholipid hydroperoxide glutathione peroxidase GPX4 (Homo sapiens) (P36969 whole entry, looked up): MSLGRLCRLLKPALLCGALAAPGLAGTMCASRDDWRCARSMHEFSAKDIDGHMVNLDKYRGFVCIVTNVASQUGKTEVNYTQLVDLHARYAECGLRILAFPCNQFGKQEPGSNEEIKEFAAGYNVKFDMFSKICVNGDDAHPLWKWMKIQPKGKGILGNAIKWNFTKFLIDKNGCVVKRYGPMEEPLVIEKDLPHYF
Chain of Glutathione peroxidase 1 (Homo sapiens) (P07203 whole entry, looked up): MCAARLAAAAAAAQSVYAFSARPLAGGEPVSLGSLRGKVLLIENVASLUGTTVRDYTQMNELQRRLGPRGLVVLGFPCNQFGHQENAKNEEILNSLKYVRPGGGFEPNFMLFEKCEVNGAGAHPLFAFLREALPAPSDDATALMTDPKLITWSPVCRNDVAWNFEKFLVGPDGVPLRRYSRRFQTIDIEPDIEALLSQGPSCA
Chain of Rap guanine nucleotide exchange factor 3 (Homo sapiens) (O95398 whole entry, looked up): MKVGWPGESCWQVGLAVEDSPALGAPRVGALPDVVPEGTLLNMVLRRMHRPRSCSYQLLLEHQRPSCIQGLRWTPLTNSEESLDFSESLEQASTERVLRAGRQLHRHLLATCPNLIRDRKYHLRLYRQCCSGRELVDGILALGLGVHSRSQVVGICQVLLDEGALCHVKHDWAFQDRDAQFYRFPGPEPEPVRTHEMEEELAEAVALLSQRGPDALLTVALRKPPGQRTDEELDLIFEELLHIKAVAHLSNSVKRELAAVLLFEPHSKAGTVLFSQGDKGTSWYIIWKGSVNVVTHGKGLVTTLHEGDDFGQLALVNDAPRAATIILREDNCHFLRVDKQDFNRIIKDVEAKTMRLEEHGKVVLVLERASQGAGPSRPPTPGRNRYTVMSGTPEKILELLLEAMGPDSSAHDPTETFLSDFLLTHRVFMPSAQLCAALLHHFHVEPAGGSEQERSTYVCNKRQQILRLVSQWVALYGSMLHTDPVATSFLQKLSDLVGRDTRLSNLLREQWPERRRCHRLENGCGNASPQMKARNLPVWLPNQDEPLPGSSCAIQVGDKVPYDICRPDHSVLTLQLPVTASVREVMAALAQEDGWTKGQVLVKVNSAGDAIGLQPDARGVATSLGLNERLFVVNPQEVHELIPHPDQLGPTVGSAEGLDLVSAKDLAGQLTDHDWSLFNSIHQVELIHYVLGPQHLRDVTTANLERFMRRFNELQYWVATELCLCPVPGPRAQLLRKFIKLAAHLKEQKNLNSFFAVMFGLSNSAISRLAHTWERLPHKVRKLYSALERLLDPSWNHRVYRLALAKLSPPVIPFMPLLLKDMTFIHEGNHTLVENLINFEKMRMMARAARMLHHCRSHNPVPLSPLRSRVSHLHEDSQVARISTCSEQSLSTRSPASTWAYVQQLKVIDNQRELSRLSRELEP
Chain of Phenylethanolamine N-methyltransferase (Homo sapiens) (P11086 whole entry, looked up): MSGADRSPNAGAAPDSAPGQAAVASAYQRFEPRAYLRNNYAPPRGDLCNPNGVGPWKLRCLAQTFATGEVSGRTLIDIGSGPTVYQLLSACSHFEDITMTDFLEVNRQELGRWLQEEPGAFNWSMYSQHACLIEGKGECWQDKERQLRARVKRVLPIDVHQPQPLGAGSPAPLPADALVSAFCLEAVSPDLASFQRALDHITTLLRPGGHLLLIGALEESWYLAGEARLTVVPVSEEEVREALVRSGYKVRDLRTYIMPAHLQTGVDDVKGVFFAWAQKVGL

`O=S(=O)(c1cccc2cnccc12)N1CCCNCC1`: the Potency entry in [1], in assay [2] and in [3] was “inactive” in each case.

With `CNS(=O)(=O)CCc1ccc2[nH]cc(C3CCN(C)CC3)c2c1`, the values for the activity in assay [4], in assay [6] and in [7] were -4.91%, -12.2% and -2.32%, respectively. Also, the activity change, negative = inhibition in [5] came out at 2.91%. Further, the outcome in assay [8] and in [9] was “inactive” throughout. Besides, the Potency entry in [2], in assay [3] and in assay [10] was “inactive” throughout.

With `COc1ccc2cc3[n+](cc2c1OC)CCc1cc2c(cc1-3)OCO2`, the outcome in assay [11], in assay [12], in [13] and in [14] was “inactive” throughout. Also, the Potency result in [2] and in assay [3] was “inactive” each time.

For `CCCCS(=N)(=O)CCC(N)C(=O)O` (stereo not drawn), the outcome in assay [8] is “inactive”. Moreover, the Potency entry in [2] and in assay [3] was “inactive” in each case.

Regarding `Cc1ccc(S(=O)(=O)N[C@@H](Cc2ccccc2)C(=O)CCl)cc1`, the outcome in assay [8] was “inactive”. Besides, the Potency result in assay [2] and in assay [3] was “inactive” each time.

As to `CC(C)(C)C(=O)OCOP(=O)(COCCn1cnc2c(N)ncnc21)OCOC(=O)C(C)(C)C`, the outcome in assay [15] was “inactive”. For the same molecule, the Potency result in assay [2] and in [3] was “inactive” each time.

Regarding `Cc1cccc(N(C)C(=S)Oc2ccc3ccccc3c2)c1`, the outcome in [16], in assay [17], in assay [18] and in assay [19] was “inactive” throughout. For the same molecule, the Potency entry in assay [2] and in assay [3] was “inactive” throughout.

On to `CC[C@H](NC(C)C)[C@H](O)c1ccc(O)c2[nH]c(=O)ccc12`, for which the Potency result in assay [2] and in assay [3] was “inactive” throughout.

In the case of `COc1ncnc(NS(=O)(=O)c2ccc(N)cc2)c1OC`, the Potency result in [2] and in [3] was “inactive” in each case.

As to `Cc1cc(NS(=O)(=O)c2ccc(N)cc2)no1`, the Potency entry in [2] and in assay [3] was “inactive” throughout.

Take `OC(Cn1cncn1)(Cn1cncn1)c1ccc(F)cc1F`: the Potency entry in [2] and in assay [3] was “inactive” throughout.

As for `NC(N)=NC(N)=NCCc1ccccc1`, the Potency entry in assay [2] and in assay [3] was “inactive” throughout.

In the case of `CN(C)c1ccc(C(=C2C=CC(=[N+](C)C)C=C2)c2ccc(N(C)C)cc2)cc1`, the Potency result in assay [2] and in [3] was “inactive” in each case.

In the case of `CC(C)OC(=O)C(C(=O)OC(C)C)=C1SC=CS1`, the Potency entry in assay [2] and in assay [3] was “inactive” in each case.

Regarding `O=C(O)c1ccc(-n2nc(-c3ccccc3O)nc2-c2ccccc2O)cc1`, the Potency entry in assay [2] and in assay [3] was “inactive” in each case.

`COC(c1ccccc1)(c1ccccc1)[C@H](Oc1nc(C)cc(C)n1)C(=O)O`: the Potency entry in [2] and in [3] was “inactive” each time.

Take `COc1ccc(-c2ccc3cc(C(=O)O)ccc3c2)cc1C12CC3CC(CC(C3)C1)C2`: the Potency result in assay [2] and in assay [3] was “inactive” throughout.

For `NS(=O)(=O)c1cc2c(cc1Cl)NC(C(Cl)Cl)NS2(=O)=O` (stereo not drawn), the Potency entry in [2] and in [3] was “inactive” in each case.

Turning to `CCc1cc(C(N)=S)ccn1`, the Potency result in assay [2] and in assay [3] was “inactive” each time.

`Cc1noc(NS(=O)(=O)c2ccc(N)cc2)c1C`: the Potency result in assay [2] and in assay [3] was “inactive” throughout.

Turning to `O=C(O)c1cc(=O)[nH]c(=O)[nH]1`, the Potency entry in [2] and in [3] was “inactive” throughout.

`O=C(O)CSCC(=O)NC1CCSC1=O` (stereo not drawn): the Potency result in assay [2] and in assay [3] was “inactive” throughout.
